Screens: PubChem BioAssay, National Center for Advancing Translational Sciences (NCATS)
Compounds with a hit are over-represented: about 0.27% of the library has one in this group of screens.
TRPV1 agonist – human TRPV1 agonism; Q8NER1; TRPV1-expressing cells, Fluo-8 calcium influx, agonist mode; activation, % at 8.33 µM; hit rate 0.19% among 320,000; in the data active means activation above about 80%; inconclusive means between about 30% and that limit; further: 0% is about no effect
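Fluo-8 calcium influx in TRPV1-expressing cells, kinetic read (ex 480/em 520 nm). Compound added and read 3 min for agonist activity, followed by capsaicin at EC20 final and 2 min further read for enhancement.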
TRPV1 potentiator – human TRPV1 potentiation; hit rate 0.02% among 320,000; potentiation, % at 8.33 µM; Q8NER1; TRPV1-expressing cells, Fluo-8 calcium influx, capsaicin EC20 potentiation; in the data active means potentiation above about 80%; inconclusive means between about 30% and that limit; further: 0% is about no effect
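Fluo-8 calcium influx in TRPV1-expressing cells, kinetic read (ex 480/em 520 nm). Compound added and read 3 min for agonist activity, followed by capsaicin at EC20 final and 2 min further read for enhancement.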
TRPML1 ag – agonists of human TRPML1 channel. activation, % (concentration not given with the values). Q9GZU1. hit rate 0.12% among 410,000. TRPML1-expressing cells, Ca2+ dye fluorescence, FDSS; in the data active means activation above about 50%; inconclusive means mostly about 30% to 49%; further: 0% is about no effect
Target sequence (Q9GZU1 whole entry, looked up): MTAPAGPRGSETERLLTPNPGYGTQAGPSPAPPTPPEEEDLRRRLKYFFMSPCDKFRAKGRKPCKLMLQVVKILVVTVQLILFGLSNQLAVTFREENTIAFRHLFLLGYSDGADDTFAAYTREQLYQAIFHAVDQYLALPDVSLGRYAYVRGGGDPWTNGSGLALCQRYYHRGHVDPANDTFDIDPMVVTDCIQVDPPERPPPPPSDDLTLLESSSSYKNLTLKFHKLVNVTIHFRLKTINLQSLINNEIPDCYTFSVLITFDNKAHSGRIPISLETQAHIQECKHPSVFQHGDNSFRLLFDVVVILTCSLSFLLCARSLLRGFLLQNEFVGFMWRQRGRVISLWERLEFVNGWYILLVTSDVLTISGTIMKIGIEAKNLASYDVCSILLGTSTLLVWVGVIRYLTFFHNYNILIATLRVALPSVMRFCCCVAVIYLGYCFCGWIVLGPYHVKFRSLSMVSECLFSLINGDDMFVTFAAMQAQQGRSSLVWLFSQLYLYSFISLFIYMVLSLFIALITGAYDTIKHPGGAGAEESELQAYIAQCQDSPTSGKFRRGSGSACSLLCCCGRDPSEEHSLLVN
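Agonist activity was taken from a 110 s kinetic Ca2+ dye read on the FDSS after pinning compounds onto TRPML1-DL cells. The cells were seeded at 1,500/well with Tet inducer, incubated about 16 h, then dye-loaded at room temperature.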
TRPML1 blocker – human mucolipin-1 channel inhibition | Q9GZU1 | TRPML1-inducible cells, Ca2+ dye fluorescence, FDSS; hits give low values; inhibition of EC80 agonist-evoked calcium signal | activity change, negative = inhibition, % (test concentration not listed) | hit rate 0.02% among 390,000; in the data active means activity change below about -50%; inconclusive means between about -30% and that limit;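 further: stimulus is agonist 54-4 at its EC80 concentration; on the % scale 0 is the no-effect control and ±100 the full control effect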
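Calcium fluorescence in TRPML1-DL cells induced overnight with Tet: a 110 s read after compound pin addition, then a 110 s antagonist read after challenge with 54-4 at 4 uM final (EC80).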
Numbers without * were called inactive; ? = inconclusive; . = no result given.

SMILES	TRPV1 agonist	TRPV1 potentiator	TRPML1 ag	TRPML1 blocker
CCC(c1nnnn1-c1c(C)cccc1C)N1CCN(C/C=C/c2ccccc2)CC1 (centres undefined)	.	.	0	.
CC(=O)N1CCN(C(=O)c2ccc(-c3cccc(C(F)(F)F)c3)o2)CC1	29	-21	1	4
COc1ccc(OC)c2c1CCC1(C2)NC(=O)NC1=O (centres undefined)	.	.	-1	.
O=C(NCc1ccc(F)cc1)c1cc(-c2ccccn2)nc2ccc(S(=O)(=O)N3CCOCC3)cc12	.	.	-1	-8
CC(C)c1ccc(CNNC(=O)c2ccccc2)cc1	83*	-7	0	19
N#Cc1ccc(S(=O)(=O)N2CCCN(c3ccc(C(F)(F)F)cn3)CC2)cc1	81*	-25	1	18
CCOc1ccccc1CNc1nc2ccccc2n1C	6	84*	-1	6
Cc1cc(/C=C2\NC(=S)N(C)C2=O)ccc1N1CCCC1	89*	-1	94*	-11
Cc1cc2nc3c(=O)n(CCc4ccccc4)c(=O)[nH]c3nc2cc1N	?	-30	114*	-27
COc1ccc(CNc2ncnc3nc[nH]c23)cc1	.	.	0	.
CN1CCc2c(c3cnc4cc(Cl)ccc4c3n2C)C1	.	.	0	.
CCN(CC)c1ccc2cc(-c3nnc(-c4ccncc4)o3)c(=O)oc2c1	107*	?	116*	?
CCCCn1c(=O)[nH]c2nc3cc(N)ccc3nc2c1=O	?	-32	74*	-21
Cc1cc(C(C)(C)C)oc1C(=O)N(CC(=O)NC1CCCC1)c1cccc(C(F)(F)F)c1	?	-18	52*	-6
O=C(CSCc1ccc(F)cc1)NCc1ccc(F)cc1	?	1	0	-11
CCN(CC)c1ccc(/C=C/C(=O)C2C(=O)C=C(C)OC2=O)cc1 (centres undefined)	94*	12	127*	-12
O=C(Nc1cccc(C(=O)Nc2cccc(Br)c2)c1)c1ccccc1	15	-7	0	2
CC(Oc1ccc(Cl)cc1)C(=O)Nc1ccccc1N1CCOCC1 (centres undefined)	.	.	74*	-5
O=C(COC(=O)C12CC3CC(CC(Cl)(C3)C1)C2)Nc1ccc2[nH]c(=O)[nH]c2c1	?	-11	0	0
O=C1CCC/C(=N/NC(=O)c2sc3ccccc3c2Cl)C1	23	15	58*	-7
Cc1ccc2[nH]c3c(=O)n(CC(=O)N(C)Cc4ccccc4)ncc3c2c1	.	.	2	-8
CC(C)(C)OC(=O)N1CCC(c2c(C(=O)N3CCN(C4CCCCC4)CC3)cnn2-c2ccccc2)CC1	2	11	0	7
CC(=NNC(=O)c1ccncc1)c1ccccc1O	.	.	0	-14
CCOC(=O)[C@H]1[C@H]2COc3ccc(Cl)cc3[C@@H]2N2C(=O)c3cc(F)c(F)cc3NC(=O)[C@@]12C	81*	17	0	-9
CC(C)c1ccc(NCCC(=O)c2cccs2)cc1	90*	0	0	-22
SMILES	TRPV1 agonist	TRPV1 potentiator	TRPML1 ag	TRPML1 blocker
O=C(Cn1c(SCc2ccccc2F)nc2ccncc21)Nc1ccccc1C(F)(F)F	.	.	-1	-2
N#CC(C#N)=Cc1ccc(NC(=O)c2ccc(Br)cc2)cc1	113*	-13	2	49
Cc1cc(C)nc(/N=C(\N)Nc2ccc(OCCC(C)C)cc2)n1	6	-28	97*	-15
COc1ccc(N(C)S(=O)(=O)c2ccc(C)cc2)c([N+](=O)[O-])c1	15	-5	3	14
CCOC(=O)C1CCN(c2ncnc3c2c(-c2ccccc2)cn3-c2ccccc2)CC1	6	2	75*	-17
CCCCc1ccc(NC(=O)Nc2cccnc2)cc1	85*	6	-1	1
COc1ccc(N2CC3=C(C2=O)C(c2ccc(O)c(OC)c2)NC(=O)N3C)cc1 (centres undefined)	.	.	1	2
O=C(Cn1cc(SCc2ccc(Cl)cc2)c2ccccc21)N1CCCC1	.	.	4	-5
Cc1ccc2oc(=O)c3cc(C(=O)NCCc4ccc(Cl)cc4)sc3c2c1	.	.	-1	1
Cc1ccc2oc(C(=O)N3CCC(c4nc5ccccc5s4)CC3)c(C)c2c1	.	.	54*	-12
COc1ccc(C(=O)Nc2nc3ccccc3s2)cc1	96*	-2	4	-1
COc1ccc(-n2nc3cc(C)c(NC(=O)Cc4ccc(Cl)cc4)cc3n2)cc1	.	.	0	-17
CN(C)c1ccc(/C=C2/C[N+](C)(C)C/C(=C/c3ccc(N(C)C)cc3)C2=O)cc1	.	.	2	-6
CCCN1C(=O)/C(=C/c2ccc(N3CCCC3)c(C)c2)NC1=S	.	.	67*	-4
CCN1/C(=C/C=C/c2oc3ccc4ccccc4c3[n+]2CC)Oc2ccc3ccccc3c21	25	3	63*	1
CC(C)CN(C(=O)CCNC(=O)c1ccccc1Cl)C1CCS(=O)(=O)C1 (centres undefined)	1	-11	3	24
O=C(Nc1ccc2[nH]c(=O)[nH]c2c1)Nc1ccc(F)cc1F	?	23	-1	-3
COc1ccc2nc(N3CCCC3)c(C#N)cc2c1	21	0	14	-8
COc1ccc2nc(NC(=O)c3ccc(-n4nc(C)cc4C)cc3)sc2c1	-4	-5	68*	9
Cc1ccc(C(=O)NCC(=O)Nc2ncccc2C)s1	-2	10	0	-2
CCC(=O)Nc1ccc(C(=O)N/N=C/c2cccnc2)cc1	-1	6	1	9
CCCN1CNc2c(c(=O)[nH]c(=S)n2CCC(C)(C)C)C1	.	.	0	.
COc1ccccc1N1CCN(C(=O)c2cnn(-c3ccc(C)c(C)c3)c2C2CCN(C(=O)OC(C)(C)C)CC2)CC1	.	.	59*	-10
CC(C)n1ncc2c(C(=O)Nc3ccc(S(C)(=O)=O)cc3)cc(C3CC3)nc21	?	-10	2	3
CSC1=NSC2=NC(=O)/C(=C/c3coc4ccc(O)cc4c3=O)C(=N)N12	22	8	67*	4
SMILES	TRPV1 agonist	TRPV1 potentiator	TRPML1 ag	TRPML1 blocker
Cc1cccc(-c2noc(CCC(=O)Nc3ccc(C(N)=O)cc3)n2)c1	81*	4	4	9
CC1CCN(S(=O)(=O)c2ccc3c(c2)N(CC(=O)NC(C)c2ccccc2)C(=O)CO3)CC1 (centres undefined)	.	.	5	-6
COc1cccc(CNC(=O)CCCn2ccc3cc(S(=O)(=O)N4CCCC4)ccc32)c1	?	-2	2	-4
Cc1ccc(-n2ncc(C(=O)N3CCN(c4ccccn4)CC3)c2C2CCN(C(=O)OC(C)(C)C)CC2)cc1C	.	.	0	-4
CCCCCCC[n+]1ccc(/C=C/c2c(C)[nH]c3ccccc23)c2ccccc21	.	.	3	.
COc1ccc(NC(=O)c2ccc3ncsc3c2)c2ccccc12	88*	3	1	10
